TcdB GH inh: TcdB glycohydrolase inhibitors, primary screen, biochemical, single point, plate reader | inhibition, % at 9.99 µM | 350,000 compounds, 0.24% hits | TcdB glycohydrolase enzymatic assay | AID 652162, 2013 | Toxin B (Clostridioides difficile), P18177; in the data active = inhibition above about 10%
BoNT-F LC inh: BoNT/F light chain protease inhibitors, primary screen, biochemical, flow cytometry, MLPCN library; Botulinum neurotoxin type F light chain protease (Clostridium botulinum); Multiplex microsphere protease cleavage assay; inhibition, % at 10 µM; 360,000 compounds, 0.22% hits; AID 588497, 2011; in the data active = inhibition above about 35%, passing the limit was not always enough; inconclusive = no clear call, values can overlap the other calls; also: plate controls were buffer without enzyme for full effect and enzyme alone for no effect
Anthrax LF prot: Bacillus anthracis LF protease inhibitors, primary screen, biochemical, multiplex microsphere, MLPCN library; Lethal factor (Bacillus anthracis), P15917; 360,000 compounds, 0.12% hits; AID 588501, 2011; multiplex microsphere protease cleavage assay; inhibition, % at 10 µM; also: plate controls were buffer without enzyme for full effect and enzyme alone for no effect
BoNT-A LC inh2: BoNT/A light chain protease inhibitors, primary screen, biochemical, flow cytometry, MLPCN library | inhibition, % at 10 µM | AID 588499, 2011 | 360,000 compounds, 0.17% hits | Botulinum neurotoxin type A light chain protease (Clostridium botulinum A str. ATCC 3502) | multiplex microsphere protease substrate cleavage; also: plate controls were buffer without enzyme for full effect and enzyme alone for no effect
Autofluor counter: counter-screen for toxin protease inhibitors: compound fluorescence | compound autofluorescence counterscreen, microsphere flow cytometry; stronger effect = higher value | fluorescence intensity (no concentration beside the values) | 360,000 compounds, 3.1% hits; in the data active = fluorescence intensity above about 16000; inconclusive = no clear call, values can overlap the other calls
The depositor's hits bear a star; ? = inconclusive; / = no result given. The sample as a whole holds a higher share of hits than the screen did. Rule as the data show it, unless noted: active = inhibition above about 30%; inconclusive = no clear call, values can overlap the other calls; inactive = below that.

SMILES | TcdB GH inh | BoNT-F LC inh | Anthrax LF prot | BoNT-A LC inh2 | Autofluor counter
CC1(C(=O)NC2CCCCCCC2)CC1(Cl)Cl (stereo unspecified) | / | -2.7 | -4.8 | -2.6 | 17224*
O=C(NCc1cccs1)c1noc2c1CCCCC2 | / | -6.1 | -8.8 | -3.3 | 16908*
CN1CCN(S(=O)(=O)c2ccc(C(=O)NC3CCCCC3)cc2)CC1 | 0.6 | 8.9 | 3.2 | 0.3 | 3830
O=C(Cc1ccccn1)Nc1ccccc1 | / | 2.3 | 1.8 | 1.3 | 22456*
CCS(=O)(=O)Nc1ccc2c(c1)C(=O)N(C)C[C@H](OC)[C@H](C)CN(Cc1ccccn1)[C@H](C)CO2 | -2.5 | / | / | / | /
COc1ccc(S(=O)(=O)NCCC(C)C)cc1C | / | -0.4 | -1.2 | 0.8 | 23019*
COc1ccc(S(=O)(=O)N(C)C[C@@H]2Oc3ccc(NC(=O)Cc4cn(C)c5ccccc45)cc3CC(=O)N([C@H](C)CO)C[C@H]2C)cc1 | 0.7 | / | / | / | /
CCCNC(=O)C[C@@H]1CC[C@@H]2[C@@H](COc3ccc(NS(=O)(=O)CC)cc3C(=O)N2C)O1 | 0.6 | / | / | / | /
CC1(C)CC(C#N)(N2CCOCC2)CCO1 (stereo unspecified) | -1.8 | 1.5 | 0.9 | ? | 19964*
CCn1c(SCC(=O)c2ccc3c(c2)Cc2ccccc2-3)nnc1-c1ccc(N)cc1 | / | -0.5 | -9.8 | -1.7 | 23475*
O=C(O)CCC(=O)Nc1ccc(Oc2ncnc3cc(Cl)ccc23)nc1 | -0.1 | 40.2* | ? | 8.9 | 3429
Cc1noc(C)c1NC(=O)Nc1ccc2c(c1)C(=O)N([C@@H](C)CO)C[C@H](C)[C@H](CN(C)CC1CC1)O2 | 0.0 | / | / | / | /
COc1ccc(NS(=O)(=O)Cc2ccccc2Cl)cn1 | / | -7.6 | 0.5 | ? | 23973*
Cc1occc1C(=O)N1CCC2(CC1)OCCO2 | / | -1.1 | -1.2 | ? | 23817*
C/C(=C\c1ccccc1)CN1CCN(c2ccccc2)CC1 | / | -1.1 | -2.1 | 1.3 | 21899*
C[C@@H]1CN([C@@H](C)CO)C(=O)Cc2cc(NS(=O)(=O)c3ccccc3)ccc2O[C@@H]1CN(C)CC1CC1 | -0.6 | / | / | / | /
Cc1cc(=O)[nH]c(S/C=C/c2ccccc2)n1 | 1.1 | -3.3 | -2.1 | -2.1 | 20598*
O=C(C[C@H]1CC[C@@H]2[C@H](COC[C@@H](O)CN2C(=O)Nc2ccccc2)O1)NCCCN1CCOCC1 | -0.6 | / | / | / | /
C[C@@H]1CN([C@@H](C)CO)C(=O)c2ccccc2-c2ccccc2CO[C@H]1CN(C)C(=O)Nc1ccc(F)cc1 | -4.6 | / | / | / | /
COc1ccc(N2CCN(C(=O)c3ccc(NS(=O)(=O)c4ccc(F)c(F)c4)cc3)CC2)cc1 | 1.0 | -6.3 | -0.7 | -4.0 | 17709*
COc1ccccc1C#Cc1ccc([C@@H]2[C@@H](C#N)N(C(=O)C3CC3)[C@H]2CO)cc1 | 1.1 | / | / | / | /
C[C@H]1CN([C@@H](C)CO)C(=O)c2cccc(NS(=O)(=O)c3cn(C)cn3)c2O[C@H]1CN(C)Cc1ccc(-c2ccccc2)cc1 | 0.2 | / | / | / | /
O=C(C(Cl)Cl)N1c2ccccc2OCC1c1ccccc1 (stereo unspecified) | / | -2.7 | -1.3 | ? | 22852*
C[C@H](CO)N1C[C@H](C)[C@H](CN(C)Cc2ccc(Cl)c(Cl)c2)Oc2ccc(NC(=O)Cn3cnnn3)cc2CC1=O | 0.4 | / | / | / | /
Cc1cccc(C)c1NC(=O)CSC(=S)N1CCCC1 | 3.0 | 2.0 | -0.5 | 0.2 | 3928
SMILES | TcdB GH inh | BoNT-F LC inh | Anthrax LF prot | BoNT-A LC inh2 | Autofluor counter
COc1ccc(-c2cc(C(F)(F)F)c3c(N)c(C(=O)NCCSC)sc3n2)cc1 | 0.5 | ? | -13.6 | -5.4 | 6679
O=c1c2c3c(sc2nc2n1CCCC2)CCCC3 | / | -3.4 | 0.6 | 0.5 | 3157
O=[N+]([O-])/C=C/c1cn(Cc2ccc(F)cc2)c2ccccc12 | / | 27.4 | 31.2* | 37.5* | 6767
Cc1ccc(N2C(=O)CC(n3nc(C)cc3C)C2=O)cc1 (stereo unspecified) | / | -3.6 | -0.2 | ? | 16252*
CCC(=O)N(C)C[C@@H]1Oc2cc(C#Cc3ccccc3)ccc2S(=O)(=O)N([C@H](C)CO)C[C@H]1C | 1.1 | / | / | / | /
O=C(Nc1c(F)cc(F)cc1Br)c1ccco1 | 0.8 | 12.7 | -1.4 | ? | 14520
COc1ccc2c3c([nH]c2c1)[C@H](CO)N(C(=O)C1CCCCC1)CC31CCN(Cc2nccs2)CC1 | 0.1 | / | / | / | /
Cc1cc(C)c2c(n1)nn1c(NCCN3CCOCC3)cc(C)nc21 | / | 3.8 | 0.1 | 0.2 | 23370*
Cc1ccccc1-n1c(=O)c(C#N)cc2c(=O)n3ccccc3nc21 | / | -6.9 | 0.4 | ? | 21339*
COc1cccc(OCCCN2CCN(S(=O)(=O)c3ccc(NC(C)=O)cc3)CC2)c1 | / | -1.7 | -2.8 | ? | 20823*
CN(C)C(=O)c1noc2cc([N+](=O)[O-])ccc12 | / | -3.6 | -6.6 | -1.3 | 16570*
COc1ccc(-n2c(C)nn(C)c2=O)c(OC)c1 | / | 2.9 | -7.9 | ? | 18468*
Cc1ccc(/C=C/c2ccc(N(C)C)cc2)[n+](C)c1 | -0.2 | ? | -0.3 | -5.4 | 6826
O=C(C1CC(c2ccccc2O)=NO1)N1CCCC1 (stereo unspecified) | 0.6 | 3.0 | -0.3 | 0.2 | 7759
C=C(C)CSc1nc2sc3c(c2c(=O)n1-c1ccccc1)CCN(C)C3 | 0.9 | 8.8 | 15.5 | 37.4* | 4836
COc1ccc(NC(=O)N2CC(=O)N3[C@H](CO)[C@H](c4ccc(-c5ccc(C)cc5)cc4)[C@@H]3C2)cc1 | 0.2 | / | / | / | /
Cc1cc(S(=O)(=O)Nc2cc(C)c(O)c(C)c2)c(C)s1 | / | -5.0 | -5.6 | -2.8 | 16803*
COc1ccc(-c2nnn(CC(=O)NCCc3c[nH]c4ccccc34)n2)cc1OC | / | -3.7 | -2.3 | -2.1 | 21211*
Cc1c(OCC(=O)OC(C)(C)C)ccc2c3c(c(=O)oc12)CCC3 | / | -6.5 | -1.4 | -0.3 | 5189
CCn1c(=O)cc(SCC(=O)NCc2ccc(C)cc2)c2ccccc21 | / | -10.7 | -3.7 | 1.0 | 8443
CCCNC(=O)N1C[C@@H](C)[C@@H](OC)CN(C)C(=O)c2ccc(NC(C)=O)cc2OC[C@@H]1C | 0.1 | / | / | / | /
Cc1ccc(-c2noc(CSc3nnc(-c4ccncc4)n3-c3ccc(C)cc3)n2)cc1 | / | -10.9 | 0.3 | -7.2 | 24919*
O=C(NC(=O)c1cccc(OC(F)(F)C(F)F)c1)OC1CCS(=O)(=O)C1 (stereo unspecified) | / | 0.8 | 1.4 | -0.4 | 24101*
COC(=O)c1sccc1NC(=O)c1sccc1C | / | 4.3 | -2.5 | 1.5 | 6360
COc1ccc(NC(=O)N(C)C[C@H]2Oc3ccc(NC(=O)Cn4cnnn4)cc3C(=O)N([C@@H](C)CO)C[C@@H]2C)cc1 | 0.1 | / | / | / | /
Cn1c(CN2CCCC2)c(C#N)c2ccccc21 | 0.5 | -4.1 | -3.0 | -0.7 | 2676
O=C(CCN1CCCCC1)Nn1c(=S)[nH]c2ccccc2c1=O | / | -2.7 | -2.5 | ? | 23257*

Assay outcomes: PubChem BioAssay, several laboratories
